{"source": "the OligoGym collection"}
{"target": "CIAPIN1", "assay": "pooled miR-30 sensor sort-seq; sequence = guide strand", "conditions": "shRNA"}
{"sequence": "TTCTTCAGGACACACTCCCTTC", "sensor-assay potency score (higher = more potent)": -0.89}
{"sequence": "TTGACTTCTCTTTTTCCAGTTC", "sensor-assay potency score (higher = more potent)": -0.361}
{"sequence": "TCTCAGAGTGAACAAATCCAGA", "sensor-assay potency score (higher = more potent)": -1.26}
{"sequence": "TTGTTATCTACAGCTGTCTCTA", "sensor-assay potency score (higher = more potent)": -0.353}
{"sequence": "TTAGATGCTGTCTTCACTTTGC", "sensor-assay potency score (higher = more potent)": -0.0905}
{"sequence": "TTAACATAAATGACAACAGGAC", "sensor-assay potency score (higher = more potent)": -0.72}
{"sequence": "TAAGCTGCCTAGAAGAACCCAC", "sensor-assay potency score (higher = more potent)": 0.616}
{"sequence": "TGGTCTTTTGATACACAGCAGC", "sensor-assay potency score (higher = more potent)": -1.52}
{"sequence": "TGGAGTAAACTAACAACTCTGA", "sensor-assay potency score (higher = more potent)": -0.493}
{"sequence": "TAACGCTTGAAGCTTATCCACC", "sensor-assay potency score (higher = more potent)": -1.25}
{"sequence": "TGTGATCTGAACAAACAGCAGG", "sensor-assay potency score (higher = more potent)": -0.776}
{"sequence": "TTGTGAGCCACTTGACTCGTGT", "sensor-assay potency score (higher = more potent)": -0.0962}
{"target": "CIR1", "assay": "pooled miR-30 sensor sort-seq; sequence = guide strand", "conditions": "shRNA"}
{"sequence": "TTCTTTAAGATATTGCTGCATC", "sensor-assay potency score (higher = more potent)": -0.396}
{"sequence": "TTGTTCTTTAAGATATTGCTGC", "sensor-assay potency score (higher = more potent)": -0.164}
{"sequence": "TAGACTTGTCCTTCTCTTCAGA", "sensor-assay potency score (higher = more potent)": -0.159}
{"sequence": "TTCTCTTCTTAGACTTGTCCTT", "sensor-assay potency score (higher = more potent)": -0.317}
{"sequence": "TTTATTGTTACTCTCACTCTCA", "sensor-assay potency score (higher = more potent)": 0.426}
{"sequence": "TTCTTCATGAAGCTTTCTCTTC", "sensor-assay potency score (higher = more potent)": -0.59}
{"sequence": "TTTGTGTTTACTTCTGCTCTTC", "sensor-assay potency score (higher = more potent)": 0.203}
{"sequence": "TTTTCTTCTCCAGTCGATCTAA", "sensor-assay potency score (higher = more potent)": -0.412}
{"sequence": "TACTGCTTTCTGAAGTCTCAGT", "sensor-assay potency score (higher = more potent)": -0.586}
{"sequence": "TATCATATGATATTTTCTGTTC", "sensor-assay potency score (higher = more potent)": -0.717}
{"sequence": "TCTCTTCTTAGACTTGTCCTTC", "sensor-assay potency score (higher = more potent)": -0.0367}
{"sequence": "TTTCGTTTCAGTGCAAACCCAC", "sensor-assay potency score (higher = more potent)": -0.179}
{"target": "CIRBP", "assay": "pooled miR-30 sensor sort-seq; sequence = guide strand", "conditions": "shRNA"}
{"sequence": "TCTTTCACAACCACCACTTCAG", "sensor-assay potency score (higher = more potent)": -0.118}
{"sequence": "TGAGAAGACCTGCTCCAGCGAC", "sensor-assay potency score (higher = more potent)": -1.23}
{"sequence": "TAGTAGTCTCTGGAGCCTCCGT", "sensor-assay potency score (higher = more potent)": -1.12}
{"sequence": "TTGCCTGCCTGGTCTACTCGGA", "sensor-assay potency score (higher = more potent)": -0.263}
{"sequence": "TGTCTTTCACAACCACCACTTC", "sensor-assay potency score (higher = more potent)": -0.854}
{"sequence": "TGTCTGACGACTTGCCTGCCTG", "sensor-assay potency score (higher = more potent)": -1.09}
{"sequence": "TAGCCACCACTCTGACTCCGGC", "sensor-assay potency score (higher = more potent)": -0.921}
{"sequence": "TTAGCGTCGTCAATGTTCTCAA", "sensor-assay potency score (higher = more potent)": -0.0271}
{"sequence": "TCAGAGATCTGTCCGTACTTTG", "sensor-assay potency score (higher = more potent)": -1.1}
{"sequence": "TTTCACAACCACCACTTCAGAG", "sensor-assay potency score (higher = more potent)": -0.729}
{"sequence": "TAACTGTCGTAACTGTCTCTGT", "sensor-assay potency score (higher = more potent)": 0.0429}
{"sequence": "TCCGTACTTTGAGAAGACCTGC", "sensor-assay potency score (higher = more potent)": -0.634}
{"sequence": "TAGCGTCGTCAATGTTCTCAAA", "sensor-assay potency score (higher = more potent)": -1.03}
{"sequence": "ACTGTCGTAACTGTCTCTGTAG", "sensor-assay potency score (higher = more potent)": -0.226}
{"sequence": "TGTCGTAACTGTCTCTGTAGGA", "sensor-assay potency score (higher = more potent)": 0.291}
{"sequence": "TTCAGAGATCTGTCCGTACTTT", "sensor-assay potency score (higher = more potent)": 0.15}
